Screens from PubChem BioAssay.
A selection: hits, their analogues and other compounds. The true share with any hit is near 4.1%.
hgDAF-12 ag = hgDAF-12 agonism, primary luciferase screen; HEK293 GAL4-hgDAF12 UAS-luciferase reporter, agonist luminescence; normalized to butyrate control; activation, % at 6.8 µM; 370,000 compounds, 1.8% hits;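 active = activation above a cutoff set at the mean of all screened compounds plus 3 SD, cut at about 10% in these data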;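 note: 0% = DMSO wells and 100% = sodium butyrate wells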
hcDAF-12 act = H. contortus DAF-12 activation, primary screen; 370,000 compounds, 1.4% hits; AID 652067; HEK293 hcDAF-12 lit1-tk-luc reporter, luminescence; 0% DMSO, 100% Δ7-dafachronic acid; activation, % at 6.8 µM;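 active = activation above the mean of all tested compounds plus 3 SD, cut at about 5.5% in these data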;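 note: 100% = response to 3 µM Δ7-dafachronic acid high control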
ssDAF-12 act = activates DAF-12 receptor from parasite S. stercoralis. activation, % at 6.8 µM. 370,000 compounds, 1% hits. AID 652126. HEK293 ssDAF-12/GRIP1 lit1-tk-luc reporter, luminescence; % of 3 µM dafachronic acid response;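 active = activation above the mean over all tested compounds plus 3 SD, cut at about 0.9% in these data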;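 note: 0% = DMSO-only wells and 100% = 3 µM delta7-dafachronic acid wells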
DAX1 inh-1 = DAX1 (NR0B1) inhibition, primary screen; HEK293T StAR-luciferase reporter, SF-1/DAX-1 repression relief; 370,000 compounds, 1.1% hits; AID 652010; inhibition, % at 6.8 µM;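 active = inhibition above the mean over all tested compounds plus 3 SD, cut at about 3.6% in these data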;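 note: 0% = DAX-1 cells with DMSO and 100% = cells lacking DAX-1 with DMSO; higher inhibition means more luminescence from relief of DAX-1 repression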
DAX1 inh-2 = inhibits human nuclear receptor DAX1. P51843. HEK293 Gal4-DAX1 luciferase reporter, luminescence. inhibition, % at 6.75 µM. 340,000 compounds, 0.99% hits. AID 504766;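 active = inhibition above the mean over all tested compounds plus 3 SD, cut at about 4.2% in these data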;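 note: 0% = DAX1-transfected cells with DMSO and 100% = empty-vector control cells with DMSO; inhibition shows as a rise in luminescence from relieved DAX1 repression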
Target sequence (P51843 207-470 limits assumed): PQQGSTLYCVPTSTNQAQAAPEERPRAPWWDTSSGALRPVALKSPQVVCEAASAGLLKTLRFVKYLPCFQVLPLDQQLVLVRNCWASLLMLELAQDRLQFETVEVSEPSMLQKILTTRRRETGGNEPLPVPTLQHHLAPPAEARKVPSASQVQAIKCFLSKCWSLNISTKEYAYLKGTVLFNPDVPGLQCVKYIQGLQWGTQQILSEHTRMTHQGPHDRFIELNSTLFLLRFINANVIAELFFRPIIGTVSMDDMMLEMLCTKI
* = called active by the depositor; . = no result given.

SMILES	hgDAF-12 ag	hcDAF-12 act	ssDAF-12 act	DAX1 inh-1	DAX1 inh-2
FC(F)(F)c1ccccc1Cc1c(-c2cccc(Cl)c2)nc2ccc(Br)cn12	3	1	0	2	.
CS(=O)(=O)c1ccc(C(=O)NC2CCCCC2)cc1	1	2	-1	0	-1
COC(=O)c1ccc(NC(=O)CN(c2ccc(OC)cc2)S(C)(=O)=O)cc1	12*	3	-1	1	0
Cc1cc(/C=C2/NC(=O)N(Cc3ccccc3F)C2=O)c(C)n1-c1ccccn1	5	4	1.3*	0	-1
CN1c2ccc(C#CC3CC3)cc2[C@@H]2[C@@H](CCN2C(=O)C2CCOCC2)[C@H]1CO	1	-3	-2	0	.
CCSc1nnc(NC(=O)C2CC2c2ccccc2)s1 (stereo unspecified)	-3	-2	-1	0	12*
Cn1c(-c2ccc(F)cc2)cc2onc(-c3c(F)cccc3Cl)c2c1=O	11*	2	1	3	1
C[C@@H]1Cc2cc(O)c(O)c(O)c2C(=O)O1	0	1	-1	0	.
COc1ccc(/C=N/NC(=S)Nc2c(C)n(C)n(-c3ccccc3)c2=O)cc1OC	0	-1	-1	0	5.4*
CC(C)(C)c1nnc(NC(=S)Nc2ccccc2)s1	11*	1	0	3	0
CN1CCN(CCCNC(=O)c2ccc(CS(=O)(=O)c3ccc(Br)cc3)o2)CC1	1	-3	-1	-1	4.3*
N#C/C(=N\Nc1ccccc1)C(=N)N1CCCCC1	12*	3	1	3	2
COc1ccccc1NC(=O)Cn1nnc(-c2ccccc2NS(=O)(=O)c2ccccc2)n1	-5	-2	-1	-2	-2
CCc1ccc(NC(=O)c2cc(CC(C)C)on2)cc1	8	2	0	1	5.1*
CCOC(=O)Cn1nnnc1C(C(C)C)N(Cc1cccs1)Cc1cc2cc(C)ccc2[nH]c1=O (stereo unspecified)	-1	0	-2	-1	4.3*
O=C(O)CN1C(=O)/C(=C/C=C/c2ccccc2)SC1=S	1	0	-1	0	1
CN(Cc1nccn1C)C(=O)c1ccc2nc(Cc3ccccc3F)oc2c1	13*	3	-1	1	2
CC(=O)c1c(C)[nH]c(C(=O)N(CCc2ccccc2)Cc2ccccc2)c1C	-2	5.9*	-1	0	-1
COC(=O)N(C)c1nc2ccccc2s1	5	-1	-1	0	2
COc1ccc(-n2c(SCC(=O)Nc3ccc(S(=O)(=O)Nc4nccs4)cc3)nnc2-c2ccccc2)cc1	-1	0	-1	0	.
CCCCN1C(=O)C(O)=C(C(C)=O)C1c1ccccc1[N+](=O)[O-] (stereo unspecified)	1	5	0.9*	0	-1
O=C(O)C(Cc1ccccc1)N1C(=O)c2cccc3cccc(c23)C1=O (stereo unspecified)	1	4	1.7*	0	-1
COCCCNC(=O)c1ccc(CN2CCc3ccccc3C2)cc1	1	-2	-1	0	21*
CC(=O)N1CCN(C2=NC(=O)C(=C3CCCCC3)S2)CC1	3	-1	-1	0	0
CN(Cc1ccccc1)S(=O)(=O)c1cccc(C(=O)OCC2CCCCC2)c1	-1	0	-2	0	.
SMILES	hgDAF-12 ag	hcDAF-12 act	ssDAF-12 act	DAX1 inh-1	DAX1 inh-2
OC(c1ccccc1)c1nc(-c2ccc3c(c2)OCO3)cs1 (stereo unspecified)	13*	1	-1	2	.
COCc1cc(N2CCN(C(=O)OC(C)(C)C)C[C@H]2C)ccc1N1CCN(Cc2ccccc2)[C@@H](C)C1	3	-2	-1	-1	.
COC(=O)c1cc(N=Nc2c(C)[nH]c3ccccc23)cc(C(=O)OC)c1	3	0	-1	0	1
COc1ccc(CCNC(=O)CSc2nc3[nH]ncc3c(=O)n2-c2ccc(C)c(Cl)c2)cc1OC	0	2	1.8*	-3	1
O=S(=O)(NCc1ccc2c(c1)OCO2)c1ccc(F)cc1	-3	-2	-1	1	7.5*
Cc1ccccc1-c1cnn(-c2cccc([N+](=O)[O-])c2)c1N	3	-1	-1	0	0
COc1ccc(Br)cc1C1Nc2cccc3cccc(c23)N1	1	0	-1	0	1
COC(=O)Nc1nnc(-c2ccc(OC)cc2)s1	13*	1	0	1	3
COc1ccccc1Cc1c(-c2ccc(C#N)cc2)nc2ccc(Br)cn12	4	6.0*	-1	0	.
COn1c(-c2ccccc2)nc2ccc(Cl)cc21	12*	1	1	0	1
CCCCNC(=O)O[C@H]1CC[C@@]23CCCN2C(=O)CCC[C@H]3[C@H]1C	-3	-1	-1	.	.
COc1ccc2nc(NC(=O)CN3CCN(C)CC3)sc2c1	2	2	-1	0	1
CC(=O)c1oc2ccccc2c1NC(=O)CCCN1C(=O)c2ccccc2C1=O	6	5.8*	0	4	0
CCOc1cc(C=NN2CCN(Cc3ccc(C)cc3)CC2)ccc1O	-1	0	-2	-1	.
Cc1ccccc1N1CC(O)(c2cccs2)[N+]2=C1CCCC2 (stereo unspecified)	0	0	1.8*	-1	0
Nc1c(C(=O)Nc2ccc3c(c2)OCCO3)nnn1Cc1ccc(F)cc1	9	2	0	4.2*	0
CN(C)c1ccc(P(=O)(OCc2ccccc2)C(O)c2ccccc2)cc1 (stereo unspecified)	-3	0	-2	0	4.3*
CN(C)c1ccc(C(=O)NCCc2ccccc2-c2ccccc2CCC(=O)NCc2ccccc2)cc1	2	-2	-2	0	.
O=S(=O)(NCc1ccc2c(c1)OCO2)c1ccc(F)c(F)c1	0	-2	-1	0	3
COc1ccc(-c2nc3nc(C)cc(C)n3n2)cc1	3	5.7*	0	1	1
CCOC(=O)[C@@]12CCC3=C1N(CCC3)C(=O)[C@H](CC(=O)NCCCN1CCCC1=O)C2	1	-1	-1	-1	.
COc1ccc(CC(=O)Nc2ccc(C)cc2S(=O)(=O)N2CCOCC2)cc1OC	0	0	-2	-1	.
O=C(Cc1nc(=O)c2ccccc2s1)Nc1ccccc1	11*	5.9*	0	3	3
O=c1oc2ccccc2c(N2CCCC2)c1[N+](=O)[O-]	-3	-1	-1	0	4.7*
O=C(O)c1cccc(NC(=S)NC(=O)c2ccncc2)c1	3	0	-1	0	0
SMILES	hgDAF-12 ag	hcDAF-12 act	ssDAF-12 act	DAX1 inh-1	DAX1 inh-2
Cn1nc(C(C)(C)C)cc1C(=O)NCC1CCN(C(=O)C(=O)c2cc3ccccc3o2)CC1	-3	-3	-2	-3	.
COc1ccccc1Cc1c(-c2ccccc2)nc2ccc(Cl)cn12	6	3	1.5*	3	.
Cc1cccc(NC(=O)c2cc(-c3cc(C)c(C)cc3O)n[nH]2)c1	7	3	0	2	2
COC(=O)c1c(-c2ccccc2)c[nH]c1C	-1	-1	0	0	4.8*
N#Cc1ccc(CSc2nc3sc4c(c3c(=O)n2-c2ccc(Br)cc2)CCCC4)cc1	-1	-1	-1	0	.
Cc1ccccc1CN1CCN(CCCc2ccccc2)C(CCO)C1 (stereo unspecified)	4	0	-1	0	1
N#C/C(=C/c1ccc(N2CCOCC2)o1)C(=O)Nc1ccccc1	11*	5.9*	0	3	1
